Experimental data taken from PubChem BioAssay (NCATS).
Results filed as inconclusive are left out. A number with no mark means an inactive call. Activity calls are given as the source filed them. Calls come from the whole dose curve; as a rule, active = well fitted curve in the direction sought with a large enough effect; inconclusive = small, poorly fitted or top-dose-only effect, or another doubt; inactive = no such curve, though single readings can be large; an effect the other way counts as inactive or inconclusive.

Test system: Zika virus NS2B-NS3 protease
Experiment: Primary screen GU AMC qHTS for Zika virus inhibitors (AID 1347154); note: nearly all actives have a fitted effect of over 70% in size;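 for activity change, negative = inhibition: 0% = no-inhibitor control and -100% = no-enzyme control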
Settings: Zika NS2B-NS3 unlinked protease, AMC fluorogenic substrate; series mostly up to 54.1 µM; activity change, negative = inhibition: at the top concentration
How it was run: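 Unlinked Zika NS2B hydrophilic domain–NS3 protease complex at 25 nM in 10 mM Tris-HCl pH 8.0, 0.01% Tween 20, with an AMC peptide substrate. Fluorescence change (340/450 nm) over 15 min at room temperature, normalized to controls, fitted to 4-parameter Hill.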
Potency is the fitted concentration of half-maximal effect.

Compound	activity change, negative = inhibition	Potency
CCc1ccc(C(=O)C(C)CN2CCCCC2)cc1 (stereo not drawn)	9.42%	
Oc1c(Cl)cc(Cl)c(Cl)c1Cc1c(O)c(Cl)cc(Cl)c1Cl		7.94 µM (active)
COC(=O)C(c1ccccc1Cl)N1CCc2sccc2C1 (stereo not drawn)		inactive
CC(=O)Nc1ncc([N+](=O)[O-])s1	-3.14%	
CCOC(=O)c1ccc(N)cc1	-2.37%	
CC[C@H](c1ccc(O)cc1)[C@@H](CC)c1ccc(O)cc1	-19.8%	
Cc1cccc(C)c1NC(=O)CN1CCCCCC1	-2.39%	
Cc1cc(-c2ccccc2)nnc1NCCN1CCOCC1	2.3%	
O=C(Nc1ccc([N+](=O)[O-])cc1)Nc1ccc([N+](=O)[O-])cc1	-7.28%	
CCOc1ccccc1OCCN[C@H](C)Cc1ccc(OC)c(S(N)(=O)=O)c1	3.21%	
C[N+]12CCC(CC1)C(OC(=O)C(O)(c1ccccc1)c1ccccc1)C2 (stereo not drawn)	3.63%	
CC(=O)Nc1ccc(OC(=O)c2ccccc2OC(C)=O)cc1	5.47%	
Cc1cc2c(OCC(CNC(C)(C)C)OC(=O)c3ccccc3)cccc2[nH]1 (stereo not drawn)	4.19%	
CCCCCCCCNC(C)C(O)c1ccc(SC(C)C)cc1 (stereo not drawn)	-11.8%	
O=C(O)C(Cc1cc(I)c(O)c(I)c1)c1ccccc1 (stereo not drawn)	-12.3%	
C[N+]1(CC2COC(c3ccccc3)(C3CCCCC3)O2)CCCCC1 (stereo not drawn)	-4.1%	
CCCCCCCCCCCCCCC[C@H](O)[C@@H](N)CO		inactive
O=C1C(CCS(=O)c2ccccc2)C(=O)N(c2ccccc2)N1c1ccccc1 (stereo not drawn)	-6.59%	
O=C1[C@H](CC[C@H](O)c2ccc(F)cc2)[C@@H](c2ccc(O)cc2)N1c1ccc(F)cc1	-10.6%	
OC(C#CCN1CCCC1)(c1ccccc1)c1ccccc1	8.93%	

Compound	activity change, negative = inhibition	Potency
CCCCN1C[C@H](O)[C@@H](O)[C@H](O)[C@H]1CO	5.37%	
CC(C(=O)O)c1cccc(Oc2ccccc2)c1 (stereo not drawn)	13.3%	
CCCCCCCCOc1ccc(C(=O)c2ccccc2)c(O)c1	-1.64%	
CNCCc1ccccn1	0.521%	
Cc1ccc(O)c([C@H](CCN(C(C)C)C(C)C)c2ccccc2)c1	4.1%	
O=C(NC1CCN(CCc2c[nH]c3ccccc23)CC1)c1ccccc1	-2.59%	
CC[C@]12CCCN3CCc4c(n(c5ccccc45)C(=O)C1)[C@@H]32	-7.69%	
CCCN(CCC)S(=O)(=O)c1ccc(C(=O)O)cc1	11.9%	
NS(=O)(=O)Cc1noc2ccccc12		inactive
O=C(N/N=C/c1ccc([N+](=O)[O-])o1)c1ccc(O)cc1	-7.08%	
C=CCN1CCc2nc(N)sc2CC1		inactive
C=C[C@H]1CN2CC[C@H]1C[C@H]2[C@H](O)c1ccnc2ccc(OC)cc12	-18.2%	
CCN(CC)CCNC(=O)c1cc(Br)c(N)cc1OC	-1.36%	
CC(=O)Oc1ccc(C)cc1	-5.55%	
N=C(N)N1CCc2ccccc2C1	1.62% [at 4.99 µM]	
CNCCCCOc1ccccc1Cc1ccccc1		inactive
CCCCCCCCCCCCCCCC(=O)O	-23.1%	
Clc1cccc(C(c2ccc3nc[nH]c3c2)n2ccnc2)c1 (stereo not drawn)	1.16%	
CCCCCCCCCCCCCC(=O)OC(C)C	-1.37%	
O=C(c1ccc(F)cc1)C1CCN(CCn2c(=S)[nH]c3ccccc3c2=O)CC1		inactive

Test system: not listed separately
Experiment: Confirmatory screen NINDS Rhodamine qHTS for Zika virus inhibitors (AID 1347161); note: nearly all actives have a fitted effect of over 60% in size;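 for activity change, negative = inhibition: purified Zika NS2B-NS3 protease with linked NS2B cofactor domain and Rhodamine110 peptide substrate; plate controls were no-inhibitor control for no effect and no-enzyme control for full effect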
Settings: purified enzyme assay, Rhodamine110 substrate fluorescence, 15 min; series mostly up to 114 µM; activity change, negative = inhibition: at the top concentration
How it was run: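 Enzyme (25 nM, linked NS2B-NS3) was preincubated 15 min with compound in 10 mM Tris-HCl pH 8.0, 0.01% Tween 20. Rhodamine110 substrate (1.5 microM) was then added and fluorescence read at start and after 15 min.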

Compound	Potency	activity change, negative = inhibition [%]
Oc1c(Cl)cc(Cl)c(Cl)c1Cc1c(O)c(Cl)cc(Cl)c1Cl	3.55 µM (active)	
O=C(O)C(Cc1cc(I)c(O)c(I)c1)c1ccccc1 (stereo not drawn)	50.1 µM (active)	
C=C[C@H]1CN2CC[C@H]1C[C@H]2[C@H](O)c1ccnc2ccc(OC)cc12		-8.9
